{"source": "PubChem BioAssay AID1985", "about": "(Southern Research Specialized Biocontainment Screening …, 2009)", "note": "Out of some 2,300 compounds screened, about 1,000 (43%) were called active. So high a share suggests a set chosen from earlier hits. The list shows a part of the results. Measured potencies and affinities stand elsewhere. A number with no mark means an inactive call. How the calls were made is not given here."}
{"assay": "PhoP regulon inhibitor project modified counter assay, GFP fluorescence readout, dose response (AID 1985)", "conditions": "S. Typhi, 4 h; series mostly up to 150 µM; inhibition: at the top concentration"}
{"molecule": "CCC(C)n1c(SCC(=O)NCc2ccco2)nnc1-c1cccc(S(=O)(=O)N2CCOCC2)c1", "note": "(stereo not given)", "inhibition": "15.2%"}
{"molecule": "COC(=O)c1ccccc1NC(=O)CSc1ncn[nH]1", "inhibition": "-15.8%"}
{"molecule": "CSc1cccc(NC(=O)/C=C/c2ccco2)c1", "inhibition": "23.1%"}
{"molecule": "COc1cccc(C(=O)Nc2cccc(SC)c2)c1", "inhibition": "8.22%"}
{"molecule": "Cc1ccc(-c2c[n+](Cc3ccc(Cl)c(Cl)c3)c3n2CCC3)cc1", "inhibition": "-16.3%"}
{"molecule": "CC1CCCC(NC(=O)COC(=O)Cc2c[nH]c3ccccc23)C1C", "note": "(stereo not given)", "inhibition": "-10.8%"}
{"molecule": "CCC(=O)Nc1nc(C)c(C(=O)N2CCCCC2)s1", "inhibition": "8.55%"}
{"molecule": "O=C(N/N=C/c1cccnc1)c1ccc(F)cc1", "inhibition": "2.11%"}
{"molecule": "CC(/C=C\\c1cccnc1)=C/C(=O)O", "inhibition": "1.58%"}
{"molecule": "Cc1ccc(C(C)C)c(OCCNC(=O)c2ccccc2O)c1", "inhibition": "29.6%"}
{"molecule": "O=C(Nc1ncccc1O)c1c(O)c2ccccc2[nH]c1=O", "inhibition": "17.4%"}
{"molecule": "CCC(Sc1nccn1C)C(=O)Nc1nnc(C)s1", "note": "(stereo not given)", "inhibition": "-7.61%"}
{"molecule": "Cc1ccc(-c2noc(CN3CCCCC3)n2)cc1", "inhibition": "-29.6%"}
{"molecule": "OCCN1CCN(Cc2cc(Cl)c3cccnc3c2O)CC1", "inhibition": "39.2%"}
{"molecule": "Cc1nc(N2CCOCC2)c2c(C)c(C(=O)Nc3ccccc3C(F)(F)F)sc2n1", "inhibition": "21.2%"}
{"molecule": "O=c1c2ccccc2nc(COc2ccccc2)n1/N=C/c1ccc(O)cc1O", "inhibition": "15.7%"}
{"molecule": "CCn1c(SCC(=O)Nc2oc(-c3ccccc3)c(-c3ccccc3)c2C#N)nnc1-c1ccco1", "inhibition": "30%"}
{"molecule": "CCCC(CCC)C(=O)NCCN1CCOCC1", "inhibition": "-18.2%"}
{"molecule": "COc1cccc(-c2ccc(SCc3ccccn3)nn2)c1", "inhibition": "-17.4%"}
{"molecule": "Fc1ccc(/C=N/Nc2nc3ccccc3[nH]2)cc1F", "inhibition": "21.8%"}
{"molecule": "CC1CCN(CCOCCOc2ccc(Br)cc2Cl)CC1", "inhibition": "21.5%"}
{"molecule": "COC(=O)c1cc2sccc2n1Cc1nc(-c2ccc(OC)cc2)oc1C", "inhibition": "-9.46%"}
{"molecule": "Oc1c(CN2CCN(c3ccccn3)CC2)cc(Cl)c2cccnc12", "inhibition": "6.65%"}
{"molecule": "Cc1cc2cc(CNC(=O)C(C)Oc3ccccc3)ccc2n1C", "note": "(stereo not given)", "inhibition": "-17.3%"}
{"molecule": "CNCCCC1c2ccccc2C=Cc2ccccc21", "inhibition": "37.2%"}
{"molecule": "COc1cc(OC)c(C2CC(=O)N3CN(c4ccccc4)CSC3=C2C#N)cc1OC", "note": "(stereo not given)", "inhibition": "0.55%"}
{"molecule": "COc1ccccc1-c1nc(C(F)(F)F)c(OC)o1", "inhibition": "-6.77%"}
{"molecule": "Cc1nc(C)c(-c2ccc(SCc3ccccc3F)nn2)s1", "inhibition": "-17.5%"}
{"molecule": "NC(=O)c1cc(S(=O)(=O)Nc2cccc(F)c2)co1", "inhibition": "23.2%"}
{"molecule": "Cc1c(/C=N/NC(=O)c2sc3ccccc3c2Cl)cnn1C", "inhibition": "12.1%"}
{"molecule": "O=C(NC1=NCCS1)c1cccc2ccccc12", "inhibition": "-30.7%"}
{"molecule": "COc1ccc(C(=O)N/N=C/c2cccnc2)cc1", "inhibition": "32.4%"}
{"molecule": "CCn1ncc(/C=N\\NC(=O)c2csc3ccccc23)c1C", "inhibition": "-13.8%"}
{"molecule": "O=C(NC1CC1)C1CCN(C2CCN(C(=O)Cc3ccc(F)cc3)CC2)CC1", "inhibition": "-0.34%"}
{"molecule": "CN1C(=O)N2CN(C3CCCCC3)CN3C(=O)N(C)C1C23", "note": "(stereo not given)", "inhibition": "26.2%"}
{"molecule": "CCn1nccc1C(=O)Nc1cc(Cl)cc(Cl)c1", "inhibition": "14.2%"}
{"molecule": "O=C(c1cccs1)N1CCC(N2CCN(c3ccccc3)CC2)CC1", "inhibition": "0.94%"}
{"molecule": "O=C(CCN1CCC(c2ccccc2)C1)c1ccc2c(c1)OCCO2", "note": "(stereo not given)", "inhibition": "-0.06%"}
{"molecule": "CCOC(=O)N1CCN(CCC(=O)c2ccc(Br)cc2)CC1", "inhibition": "36.8%"}
{"molecule": "O=C(CCN1CCN(c2ccccc2)CC1)c1ccc(Cl)cc1", "inhibition": "27%"}
{"molecule": "COc1ccc(C(=O)N2CCN(C(=O)Cc3ccccc3)CC2)cc1OC", "inhibition": "-8.35%"}
{"molecule": "CCOC(=O)N1CCN(CC(=O)Nc2ccc(F)cc2F)CC1", "inhibition": "-11%"}
{"molecule": "O=C(C[n+]1cn(C(F)F)c2ccccc21)c1ccc(Br)cc1", "inhibition": "-42.7%"}
{"molecule": "O=c1[nH]n(-c2ccccc2)c(=O)c2ccccc12", "inhibition": "25.6%"}
{"molecule": "CCOc1ccc(S(=O)(=O)N2CCC(C(=O)NCCN3CCOCC3)CC2)cc1C", "inhibition": "10.5%"}
{"molecule": "O=c1c2ccccc2ncn1Cc1ccc(Cl)cc1", "inhibition": "-17.5%"}
{"molecule": "CC(=O)C1=C(O)C(=O)N(CCN2CCOCC2)C1c1ccccc1", "note": "(stereo not given)", "inhibition": "6.14%"}
{"molecule": "CCc1ccc(C(=O)CC2(O)C(=O)N(CN3CCOCC3)c3ccccc32)cc1", "note": "(stereo not given)", "inhibition": "19.9%"}
{"molecule": "O=C(COC(=O)/C=C/c1cccc(C(F)(F)F)c1)NCc1ccccc1", "inhibition": "-28.6%"}
{"molecule": "CCC[C@H](CN[C@@H](CNC)[C@H](C)CC)NCCc1cc(C(F)(F)F)cc(C(F)(F)F)c1", "inhibition": "-3.97%"}
{"molecule": "COc1cc2c3cc1Oc1cc(ccc1O)C[C@@H]1c4c(cc(OC)c(O)c4Oc4ccc(cc4)C[C@H]3N(C)CC2)CCN1C", "inhibition": "3.53%"}
{"molecule": "Cc1ccc(C(C[N+](=O)[O-])n2nc(C)cc2C)cc1", "note": "(stereo not given)", "inhibition": "35% [at 75 µM]"}
{"molecule": "CCN1C(=O)NC(c2ccccc2)C1=O", "note": "(stereo not given)", "inhibition": "18%"}
{"molecule": "CCN(CC)CCCCCCCCOC(=O)c1cc(OC)c(OC)c(OC)c1", "inhibition": "-1.68%"}
{"molecule": "COc1cc(C(c2nnnn2C2CCCC2)N2CCN(C)CC2)cc(OC)c1OC", "note": "(stereo not given)", "inhibition": "2.81%"}
{"molecule": "O=S1(=O)CC=C(CSc2nc3ccccc3[nH]2)C1", "inhibition": "-9.82%"}
{"molecule": "Cc1ccnc(NS(=O)(=O)c2ccc(N=CC3=C(O)CC(C)(C)CC3=O)cc2)n1", "inhibition": "33.4%"}
{"molecule": "Cc1ccc(-n2[nH]c(C)c(C=NCc3ccncc3)c2=O)cc1", "inhibition": "-15.4%"}
{"molecule": "CCC(Oc1ccccc1)C(=O)Nc1nnc(S(=O)(=O)N2CCCCC2)s1", "note": "(stereo not given)", "inhibition": "-6.86%"}
{"molecule": "CCOc1ccc(C2CC(=O)NC(SCC(=O)OC)=C2C#N)cc1", "note": "(stereo not given)", "inhibition": "9.67%"}
{"molecule": "COc1ccc(-c2cc(C(=O)Nc3ccc(S(=O)(=O)Nc4onc(C)c4C)cc3)c3ccccc3n2)cc1OC", "inhibition": "9.88%"}
{"molecule": "CCC(CC)C(=O)NCCc1cc2ccc(C)cc2[nH]c1=O", "inhibition": "-11.5%"}
{"molecule": "O=Cc1ccc(N2CCCCCC2)cc1", "inhibition": "-1.36%"}
{"molecule": "CCOC(=O)C1=C(C)NC(SCC(N)=O)=C(C#N)C1c1ccncc1", "note": "(stereo not given)", "inhibition": "-2.55%"}
{"molecule": "COc1ccccc1C(=O)N1CC2(C)CC1CC(C)(C)C2", "note": "(stereo not given)", "inhibition": "-17.9%"}
{"molecule": "COc1ccc(Cl)cc1-c1n[nH]c(=S)o1", "inhibition": "22.8%"}
{"molecule": "COc1ccc(-c2nnn(-c3ccc(Cl)cc3Cl)c2N)cc1", "inhibition": "18.2%"}
{"molecule": "Clc1ccc(/C=C/c2ncc[nH]2)c(Cl)c1", "inhibition": "-14.2%"}
{"molecule": "Clc1ccc2nc(N3CCCCC3)[nH]c2c1", "inhibition": "36.1%"}
{"molecule": "CN(C)C(CNc1ccc([N+](=O)[O-])cc1C#N)c1ccccc1", "note": "(stereo not given)", "inhibition": "0.73%"}
{"molecule": "COc1ccc(C(=O)C2CCN(CC(=O)Nc3cc(C)cc(C)c3)CC2)cc1", "inhibition": "5.89%"}
{"molecule": "CCN1CCN(Cc2ccc(NC(=O)c3ccc(C)c(NC(=O)C(=O)c4c[nH]c5ccccc45)c3)cc2C(F)(F)F)CC1", "inhibition": "22.5%"}
{"molecule": "O=C(CSC1=NCCS1)Nc1nc2c(s1)CCCC2", "inhibition": "-5.66%"}
{"molecule": "COc1ccc(CC(=O)Nc2ncc([N+](=O)[O-])s2)cc1OC", "inhibition": "37.9%"}
{"molecule": "Cc1ccc(CNC(=O)CCC(=O)Nc2nnc(C)s2)cc1", "inhibition": "6.87%"}
